# Test results: PubChem BioAssay
# Active and inactive are the calls of the source.
# How the values were obtained:
# [1] = test system: Human papillomavirus type 1a protein E7 (residues 44-93); test: small molecules binding HPV E7 44-93 – biochemical, small-molecule microarray, residues 44-93, 635 nm fluorescence, primary screen (AID 1108); settings: fluorescence 635 nm, higher = more signal;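 note: E7 fragment applied at 1 µg/mL in TBST for 1 h at 4 C; score combines spot fluorescence with its signal to noise ratio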
# [2] = hepatitis C replication reporter changes, two-sided – Huh7 cells, luciferase reporter, HCV replication inhibitor project, primary screen (AID 1109); settings: Huh7 HCV replicon luciferase reporter, 48 h; higher = more signal;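 note: huh7 hepatoma cells harbouring a luciferase neomycin HCV replicon reporter; luciferase luminescence as measure of HCV replicon replication; test concentration not given here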
# [3] = target: Left-right determination factor 2 (Homo sapiens) (UniProt O00292); test: small molecules binding LEFTY2 protein – biochemical, small-molecule microarray, 635 nm fluorescence scan, primary screen (AID 1110); settings: higher = more signal
# [4] = target: Calmodulin-1 (Homo sapiens) (UniProt P0DP23); test: small molecules binding calmodulin-1 with EGTA – biochemical, small-molecule microarray, Cy5-labelled CALM1, profiling panel (AID 1111); settings: Cy5-CALM1 binding fluorescence, higher = more signal;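 note: labelled calmodulin applied in Tris saline Tween buffer holding calcium plus EGTA and DTT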
# [5] = target: Calmodulin-1 (Homo sapiens) (UniProt P0DP23); test: small molecules binding Ca-loaded calmodulin-1 – biochemical, small-molecule microarray, Cy5-labelled CALM1, plus calcium, artefact control for SMM control-protein annotation, profiling panel (AID 1112); settings: Cy5-CALM1 binding fluorescence, higher = more signal;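 note: score merges spot fluorescence with signal to noise from triplicate slides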
# [6] = probe aWnt5a binding to arrayed compounds – biochemical, biotinylated probe, 635/667 nm fluorescence, primary screen (AID 1113); settings: small-molecule microarray, higher = more signal;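 note: score merges 667 nm fluorescence intensity with signal-to-noise per printed feature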
# [7] = probe aShh binding to arrayed compounds – biochemical, biotinylated probe, 635/667 nm fluorescence, primary screen (AID 1114); settings: small-molecule microarray, higher = more signal;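 note: probe is biotin-labelled aShh protein from a stem cell growth factor screen; measures binding of labelled protein to compounds printed on the slide; score merges feature fluorescence at 667 nm with signal-to-noise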
# [8] = probe aNog binding to arrayed compounds – biochemical, biotinylated probe, 635/667 nm fluorescence, primary screen (AID 1115); settings: small-molecule microarray, higher = more signal;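 note: probe is biotinylated aNog protein used at 0.15 µg/mL for 1 h at 4 C; z-score combines 667 nm fluorescence of each spot with its signal to noise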
# [9] = target: Torsin-1A-interacting protein 1 (Homo sapiens) (UniProt Q5JTV8); test: compound microarray binding of lysate hLAP1 – cell lysate, small-molecule microarray, COS7 lysate, 635/667 nm fluorescence, primary screen (AID 1116); settings: 635 nm fluorescence, higher = more signal
# [10] = target: Alpha-bungarotoxin (Bungarus multicinctus) (UniProt P60615); test: compounds binding labelled alpha-BTX control protein – biochemical, small-molecule microarray, Alexa647 label, 635/667 nm fluorescence, artefact control for SMM control protein annotation, profiling panel (AID 1117); settings: alpha-BTX-A647 binding fluorescence, higher = more signal
# Albumin (Bos taurus) = Albumin (Bos taurus) (UniProt P02769); test: compounds binding labelled BSA control protein – biochemical, small-molecule microarray, Alexa647 label, 635/667 nm fluorescence, artefact control for SMM control protein annotation, profiling panel (AID 1118); settings: BSA-A647 binding, fluorescence 635 nm, higher = more signal;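 note: score merges 667 nm emission intensity and signal-to-noise per printed compound spot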
# [11] = probe aXIP binding to arrayed compounds – biochemical, NeuroSMM set, 635/667 nm fluorescence, primary screen (AID 1119); settings: small-molecule microarray, higher = more signal, called active from +8 up or from −8 down;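 note: probe is the protein aXip251-270 applied at 1 µg/mL to compound-printed slides; binding of probe to printed compounds measured as 667 nm fluorescence plus signal to noise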
# [12] = probe aNOTCH3 binding on compound microarray – biochemical, small-molecule microarray, 635/667 nm fluorescence, primary screen (AID 1120); settings: higher = more signal;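 note: probe is a biotin-tagged antibody raised against NOTCH3 rather than NOTCH3 protein; score merges spot fluorescence near 667 nm with spot signal to noise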
# [13] = probe aNOTCH2 binding on compound microarray – biochemical, small-molecule microarray, 635/667 nm fluorescence, primary screen (AID 1121); settings: higher = more signal;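 note: score merges feature fluorescence read at 667 nm with its signal to noise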
# [14] = target: Carbonic anhydrase 2 (Homo sapiens) (UniProt P00918); test: compounds binding carbonic anhydrase 2 – biochemical, small-molecule microarray, Alexa647-labelled CAII, profiling panel (AID 1122); settings: CAII-A647 binding fluorescence, higher = more signal
# [15] = COS7 lysate on small-molecule microarray, probe aHis, 635 nm (AID 1123); settings: COS7 cell lysate, fluorescence, higher = more signal;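 note: z-score combines 667nm fluorescence intensity with signal-to-noise per printed compound spot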
# [16] = probe aLAP1 signal on lysate-treated microarray – cell lysate, small-molecule microarray, COS7 lysate, primary screen (AID 1124); settings: probe aLAP1, fluorescence, higher = more signal;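 note: lysate comes from COS7 cells expressing LAP1 and is applied at 0.3 µg/mL; score merges spot fluorescence near 667 nm with signal-to-noise over triplicate slides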
# Sam68 (KHDRBS1) = test: compounds binding KHDRBS1 protein – biochemical, small-molecule microarray, 635 nm fluorescence, primary screen (AID 1125); settings: higher = more signal;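 note: score merges 667 nm channel intensity with signal to noise over triplicate slides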
# [17] = test system: Chordin-like protein 2 (CHRDL2); test: compounds binding chordin-like 2 – biochemical, small-molecule microarray, 635 nm fluorescence, primary screen (AID 1126); settings: fluorescence 635 nm, higher = more signal;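 note: printed compound slides probed with Chrdl2 protein at 4 µg/mL for 1 h at 4 C; score merges 667 nm emission intensity with signal to noise over three replicate slides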
# [18] = target: Concanavalin-A (Canavalia ensiformis) (UniProt P02866); test: compounds binding concanavalin A lectin – biochemical, small-molecule microarray, Alexa647 label, 635 nm, artefact control for SMM control protein annotation, primary screen (AID 1127); settings: ConA-A647 binding fluorescence, higher = more signal;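 note: z combines 667 nm emission intensity with signal-to-noise across three replicate slides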
# Chain of Concanavalin-A (Canavalia ensiformis) (P02866 whole entry, looked up): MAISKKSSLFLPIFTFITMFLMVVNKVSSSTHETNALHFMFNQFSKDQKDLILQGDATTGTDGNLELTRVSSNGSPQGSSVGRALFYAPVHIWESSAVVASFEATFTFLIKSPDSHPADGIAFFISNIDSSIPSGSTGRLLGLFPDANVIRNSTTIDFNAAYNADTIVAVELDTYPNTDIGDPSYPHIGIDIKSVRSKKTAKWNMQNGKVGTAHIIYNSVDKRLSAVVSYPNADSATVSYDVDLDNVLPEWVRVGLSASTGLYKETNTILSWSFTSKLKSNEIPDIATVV
# Chain of Left-right determination factor 2 (Homo sapiens) (O00292 whole entry, looked up): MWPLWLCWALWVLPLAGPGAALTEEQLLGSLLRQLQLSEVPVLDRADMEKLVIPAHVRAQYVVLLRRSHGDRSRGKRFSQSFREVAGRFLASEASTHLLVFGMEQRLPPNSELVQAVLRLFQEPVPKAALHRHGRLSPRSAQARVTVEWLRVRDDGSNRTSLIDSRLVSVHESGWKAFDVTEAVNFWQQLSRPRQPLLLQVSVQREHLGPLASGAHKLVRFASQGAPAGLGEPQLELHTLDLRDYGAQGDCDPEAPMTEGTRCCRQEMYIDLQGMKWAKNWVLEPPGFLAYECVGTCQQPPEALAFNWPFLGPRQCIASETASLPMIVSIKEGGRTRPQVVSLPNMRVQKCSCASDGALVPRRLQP
# Chain of Albumin (Bos taurus) (P02769 whole entry, looked up): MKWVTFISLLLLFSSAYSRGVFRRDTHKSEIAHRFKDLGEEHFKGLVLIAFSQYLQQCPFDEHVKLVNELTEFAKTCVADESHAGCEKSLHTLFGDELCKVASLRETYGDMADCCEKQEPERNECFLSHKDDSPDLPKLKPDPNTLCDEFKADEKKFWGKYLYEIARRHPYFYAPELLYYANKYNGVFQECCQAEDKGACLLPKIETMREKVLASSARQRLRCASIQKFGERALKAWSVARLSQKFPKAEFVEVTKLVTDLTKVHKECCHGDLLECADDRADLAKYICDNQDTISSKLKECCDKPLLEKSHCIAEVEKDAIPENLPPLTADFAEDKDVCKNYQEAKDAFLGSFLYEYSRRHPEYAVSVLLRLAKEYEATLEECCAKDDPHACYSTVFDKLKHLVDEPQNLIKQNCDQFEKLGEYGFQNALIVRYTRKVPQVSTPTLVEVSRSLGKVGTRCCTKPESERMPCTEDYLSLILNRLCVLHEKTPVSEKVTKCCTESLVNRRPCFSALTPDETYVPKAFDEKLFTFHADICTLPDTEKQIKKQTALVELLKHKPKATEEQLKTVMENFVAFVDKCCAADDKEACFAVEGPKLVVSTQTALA
# Chain of Torsin-1A-interacting protein 1 (Homo sapiens) (Q5JTV8 whole entry, looked up): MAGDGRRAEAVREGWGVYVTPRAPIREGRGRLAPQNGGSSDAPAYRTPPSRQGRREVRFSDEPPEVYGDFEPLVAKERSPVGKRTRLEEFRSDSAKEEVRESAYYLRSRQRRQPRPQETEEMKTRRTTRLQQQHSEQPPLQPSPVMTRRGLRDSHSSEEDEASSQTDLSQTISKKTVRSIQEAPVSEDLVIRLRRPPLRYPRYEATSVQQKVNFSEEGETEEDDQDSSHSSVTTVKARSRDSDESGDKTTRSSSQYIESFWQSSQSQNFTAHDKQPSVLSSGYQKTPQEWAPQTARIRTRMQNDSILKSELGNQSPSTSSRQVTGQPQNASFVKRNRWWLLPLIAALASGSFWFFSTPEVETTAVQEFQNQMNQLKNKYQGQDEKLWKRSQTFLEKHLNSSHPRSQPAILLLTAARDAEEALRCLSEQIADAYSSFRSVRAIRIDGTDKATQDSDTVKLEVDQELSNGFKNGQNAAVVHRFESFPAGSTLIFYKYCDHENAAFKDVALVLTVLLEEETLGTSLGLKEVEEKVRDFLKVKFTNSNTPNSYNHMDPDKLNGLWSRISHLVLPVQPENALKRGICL
# Chain of Alpha-bungarotoxin (Bungarus multicinctus) (P60615 whole entry, looked up): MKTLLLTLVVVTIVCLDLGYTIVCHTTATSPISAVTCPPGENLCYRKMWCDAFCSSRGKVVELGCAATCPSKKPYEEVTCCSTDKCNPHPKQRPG
Compound,composite z-score [1],z-score [2],composite z-score [3],composite z-score [4],composite z-score [5],composite z-score [6],composite z-score [7],composite z-score [8],composite z-score [9],composite z-score [10],composite z-score (Albumin (Bos taurus)),composite Z-score [11],composite z-score [12],composite z-score [13],composite z-score [14],composite z-score [15],composite z-score [16],composite z-score (Sam68 (KHDRBS1)),composite z-score [17],composite z-score [18]
O=C1C[C@]2(c3ccc([N+](=O)[O-])cc3)C(=O)N(CCN3CCOCC3)c3cc(CO)ccc3[C@H]2N1CC12CC3CC(CC(C3)C1)C2,-0.119,-0.544,-1.1,0.846,0.305,-0.0455,-0.0626,-0.345,0.15,1.15,0.89,0.83 (inactive),-0.185,-0.174,0.185,0.253,0.713,-0.631,-1.03,-0.163
CO[C@@H]1COC(=O)[C@@H]2CCCN2C(=O)[C@@H](C)COC(=O)[C@H](COCc2ccccc2)NC(=O)CC=C[C@H]1C,0.929,0.323,0.39,-0.142,-0.713,-0.0748,0.0941,-0.111,0.142,0.199,0.0307,-0.413 (inactive),-0.059,-0.147,0.12,1.35,-0.0015,0.813,0.611,0.379
CC(C)c1ccc(NN2C(C(O)c3ccc4c(c3)OCO4)C=CC3C(=O)N(c4ccccc4)C(=O)C32)cc1 (stereo not given),0.688,1.11,0.168,2.56,1.28,0.0775,0.108,2.13,2.2,1.92,1,0.491 (inactive),0.166,-0.0267,0.564,2.6,0.738,1.29,-0.0586,1.18
CCCC[C@H]1OB(O)C[C@H]2C1=C(C)C[C@H]1C(=O)N(C)C(=O)[C@H]12,0.736,-0.686,0.654,-0.0405,0.06,-0.0462,-0.243,0.322,-0.368,0.27,0.748,0.506 (inactive),0.16,-0.117,0.328,0.326,0.308,1.08,0.311,0.321
C=CCC(OC(C)=O)[C@@H]1[C@@H](N(Cc2cc3ccccc3o2)C(=O)Cc2ccc(F)cc2)c2cc(OCCCO)ccc2N1C(=O)Cc1ccc(OC)cc1 (stereo not given in full),-1.07,-1.14,-0.0691,-0.481,-0.435,-0.236,0.14,0.0234,0.158,0.286,0.323,-0.353 (inactive),-0.0932,-0.178,-0.446,-0.372,-0.374,-0.243,0.448,-0.437
COc1ccc(O[C@H]2C=C[C@@H](c3ccccc3)O[C@@H]2COC(=O)CCC(C)=NOC[C@@H](C)[C@H](OCc2ccccc2)C(C)C)cc1,-2.09,-0.667,-0.306,-1.65,-0.741,-0.0748,-0.283,-0.233,-0.956,-1.04,-0.874,0.289 (inactive),-0.155,-0.157,-0.608,-0.52,-0.212,-1.03,-0.522,-2.04
Cc1ccc(S[C@]2(C(=O)O)CC(=O)N(Cc3ccccc3)[C@@H]2c2ccc(CO)cc2I)cc1,0.34,-1.45,-0.891,-0.0405,-0.0584,-0.118,-0.206,-0.409,-0.192,0.823,0.258,-0.523 (inactive),-0.206,-0.13,0.701,0.921,0.223,0.21,0.347,0.883
CO[C@H]1COC(=O)[C@H](C)NC(=O)[C@@H](C)COC(=O)CC=C[C@@H]1C,-0.0574,-0.504,0.348,-0.239,-0.514,0.0502,0.432,0.131,0.687,0.53,-0.331,0.0462 (inactive),-0.0391,-0.192,-0.336,-0.851,-0.0193,0.41,0.858,0.303
O=C1[C@H]2[C@H]3[C@H](O)[C@H](O)CC(=NOC[C@@H](O)COCc4ccco4)[C@H]3CC[C@H]2C(=O)N1C1CCCCC1,-0.417,-0.353,1.05,-1.04,-1.77,-0.104,-0.138,-0.402,-0.324,-0.32,-0.709,-0.47 (inactive),0.0459,-0.258,-0.379,-0.317,-0.342,0.191,1.42,-0.843
CCOC(=O)NN=C1C[C@@H](O)[C@@H](O)[C@@H]2[C@@H]3C(=O)N(C[C@@H]4CCCO4)C(=O)[C@@H]3CC[C@@H]12,0.396,0.353,0.238,-0.375,-0.32,-0.0721,-0.273,-0.0428,0.584,-0.189,0.16,-0.354 (inactive),0.0927,-0.166,0.0815,0.361,0.649,0.339,0.0214,0.437
CCOC(=O)NN=C1C[C@@H](O)[C@@H](O)[C@@H]2[C@@H]3C(=O)N(C(C)(C)C)C(=O)[C@@H]3CC[C@@H]12,-0.772,-0.529,0.45,-0.671,-1.54,-0.278,-0.75,0.154,-0.48,-0.772,-0.422,0.136 (inactive),-0.0328,-0.14,-1.23,-0.443,0.171,-0.605,-0.63,-0.651
